In PubChem BioAssay (NCATS):
Records with an inconclusive call do not appear. Active and inactive are the calls of the source. Unless noted, calls come from the whole dose curve; as a rule, active = well fitted curve in the direction sought with a large enough effect; inconclusive = small, poorly fitted or top-dose-only effect, or another doubt; inactive = no such curve, though single readings can be large; an effect the other way counts as inactive or inconclusive.

Key:
[1] = Cytometric Cell-Based qHTS for Inhibitors of the mTORC1 Signaling Pathway in MEF (Tsc2-/-, p53-/-) Cells (AID 2660);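 note: percent of cells above a phospho-rpS6 to PI ratio cutoff in each well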
Outline: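 Cells are plated, treated with compound for 24 hrs at 37 degree Celsius, then fixed, blocked and immunostained for phospho-rpS6 Ser235/236. Propidium iodide counterstain follows. Per-well % positive cells is derived from the PI-normalized phospho-S6 signal.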

[2] = High Content Imaging Cell-Based qHTS for Inhibitors of the mTORC1 Signaling Pathway in MEF (Tsc2-/-, p53-/-) Cells (AID 2666); conditions: at 38.3 µM (top of the series);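 note: percent of cells scored positive for phospho-rpS6 Ser235/236 immunostaining by imaging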
Outline: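 Read-out: % positive cells per well, with thresholds from highest- and lowest-signal wells, based on phospho-rpS6 (Ser235/236) intensity normalized to Hoechst nuclear stain. Cells: Tsc2-/-, p53-/- MEFs carrying empty vector; compound 24 hrs, 37 degree Celsius.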

[3] = High Content Imaging Cell-Based qHTS for Inhibitors of the mTORC1 Signaling Pathway in MEF Cells (AID 2667);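 note: Tsc2-/- p53-/- MEFs stably re-expressing wild-type Tsc2 exposed 24 h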
Outline: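 MEF (Tsc2-/-, p53-/-, WT Tsc2 re-expressed); cpd 24 h, 37 °C; PFA fix; Alexa-488 anti-p-rpS6 Ser235/236, PI, Hoechst; IN Cell imaging; Hoechst/Alexa-488 intensity ratio; % active cells, thresholds set from rapamycin and DMSO wells.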

[4] = Cytometry Cell-Based qHTS for Inhibitors of the mTORC1 Signaling Pathway in MEF cells (AID 2668);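 note: Tsc2-/- p53-/- mouse embryonic fibroblasts stably re-expressing wild-type Tsc2; percent cells positive for phospho-rpS6 Ser235/236 relative to propidium iodide stain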
Outline: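 In MEFs grown in DMEM + 10% FBS, a 24 hrs compound exposure preceded imaging of phospho-rpS6 Ser235/236 by laser-scanning cytometry.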

[5] = target: DNA polymerase III PolC-type (Bacillus subtilis (strain 168)) (UniProt P13267); assay: qHTS Validation Assay for the Inhibitors of DNA Replication in Gram-Positive Bacteria (AID 485295);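 note: reconstituted holoenzyme with PolC plus beta clamp SSB and primase; PicoGreen fluorescence of double-stranded DNA made on primed circular M13 template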
Sequence of DNA polymerase III PolC-type (Bacillus subtilis (strain 168)) (P13267 whole entry, looked up): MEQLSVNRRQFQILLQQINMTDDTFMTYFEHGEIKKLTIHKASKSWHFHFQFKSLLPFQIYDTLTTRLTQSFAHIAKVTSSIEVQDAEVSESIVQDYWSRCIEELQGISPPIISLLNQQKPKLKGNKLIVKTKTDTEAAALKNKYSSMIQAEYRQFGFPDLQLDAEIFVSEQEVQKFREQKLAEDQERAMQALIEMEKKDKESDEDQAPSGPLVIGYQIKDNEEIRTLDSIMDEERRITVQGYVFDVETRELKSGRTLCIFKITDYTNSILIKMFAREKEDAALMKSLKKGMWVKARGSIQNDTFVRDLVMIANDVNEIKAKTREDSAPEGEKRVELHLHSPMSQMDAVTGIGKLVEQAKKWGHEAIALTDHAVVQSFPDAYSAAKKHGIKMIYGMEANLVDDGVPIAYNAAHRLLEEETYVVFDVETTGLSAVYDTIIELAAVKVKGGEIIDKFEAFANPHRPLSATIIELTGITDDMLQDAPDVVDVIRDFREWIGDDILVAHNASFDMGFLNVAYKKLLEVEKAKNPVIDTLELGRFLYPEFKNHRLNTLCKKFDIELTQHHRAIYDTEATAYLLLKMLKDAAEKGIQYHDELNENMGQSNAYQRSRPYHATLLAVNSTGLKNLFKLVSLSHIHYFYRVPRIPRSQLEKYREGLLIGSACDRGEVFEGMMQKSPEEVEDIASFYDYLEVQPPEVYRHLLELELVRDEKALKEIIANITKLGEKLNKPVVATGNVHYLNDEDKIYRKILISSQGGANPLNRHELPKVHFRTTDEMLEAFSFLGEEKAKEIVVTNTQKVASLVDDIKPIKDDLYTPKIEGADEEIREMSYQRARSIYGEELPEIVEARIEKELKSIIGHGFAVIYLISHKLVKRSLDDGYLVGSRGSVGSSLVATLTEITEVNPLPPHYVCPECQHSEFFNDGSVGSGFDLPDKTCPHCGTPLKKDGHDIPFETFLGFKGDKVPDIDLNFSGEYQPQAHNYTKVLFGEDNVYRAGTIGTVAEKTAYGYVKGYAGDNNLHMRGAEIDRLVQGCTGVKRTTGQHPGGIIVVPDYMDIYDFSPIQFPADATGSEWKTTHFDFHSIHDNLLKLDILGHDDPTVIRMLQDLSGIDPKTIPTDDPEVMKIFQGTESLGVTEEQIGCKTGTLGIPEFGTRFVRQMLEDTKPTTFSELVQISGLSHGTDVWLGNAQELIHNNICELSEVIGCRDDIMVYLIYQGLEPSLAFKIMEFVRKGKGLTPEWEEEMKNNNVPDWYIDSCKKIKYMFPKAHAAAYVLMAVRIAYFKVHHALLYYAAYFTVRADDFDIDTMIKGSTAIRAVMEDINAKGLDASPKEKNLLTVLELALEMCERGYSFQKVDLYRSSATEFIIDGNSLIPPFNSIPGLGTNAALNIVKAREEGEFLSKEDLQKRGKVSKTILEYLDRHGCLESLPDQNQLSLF
Outline: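 Inhibition of DNA synthesis by the reconstituted PolC holoenzyme, monitored through PicoGreen staining of dsDNA formed from ssM13Gori, dNTPs and NTPs, with compound preincubation and room-temperature reaction.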

[6] = target: Tumor susceptibility gene 101 protein (Homo sapiens) (UniProt Q99816); assay: qHTS Validation Assay for Iinhibitors of HIV-1 Budding by Blocking the Interaction of PTAP/TSG101 (AID 485342; calls by dose curve)
Sequence of Tumor susceptibility gene 101 protein (Homo sapiens) (Q99816 whole entry, looked up, the tested form may be a part): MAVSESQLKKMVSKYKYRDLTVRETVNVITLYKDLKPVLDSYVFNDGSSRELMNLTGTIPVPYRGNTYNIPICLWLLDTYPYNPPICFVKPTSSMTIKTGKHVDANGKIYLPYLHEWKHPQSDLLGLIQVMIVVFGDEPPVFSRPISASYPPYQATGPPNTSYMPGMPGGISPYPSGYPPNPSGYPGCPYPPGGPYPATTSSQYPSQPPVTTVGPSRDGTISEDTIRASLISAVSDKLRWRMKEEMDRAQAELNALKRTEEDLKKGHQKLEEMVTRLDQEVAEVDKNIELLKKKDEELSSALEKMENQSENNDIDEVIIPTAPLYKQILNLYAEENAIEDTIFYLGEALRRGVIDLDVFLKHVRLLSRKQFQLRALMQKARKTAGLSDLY
Outline: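 Compound wells held the Tsg101 binding domain (10 uM) and a FITC-conjugated PTAP peptide (50 nM) in buffer at pH 7.5 containing 0.15 M NaCl and 0.01% Tween 20; polarization was recorded after 20 min, r.t.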

[7] = target: Flap endonuclease 1 (Homo sapiens) (UniProt P39748); assay: qHTS Validation Assay for the Inhibitors of Human Flap endonuclease 1 (FEN1) (AID 488816)
Sequence of Flap endonuclease 1 (Homo sapiens) (P39748 whole entry, looked up): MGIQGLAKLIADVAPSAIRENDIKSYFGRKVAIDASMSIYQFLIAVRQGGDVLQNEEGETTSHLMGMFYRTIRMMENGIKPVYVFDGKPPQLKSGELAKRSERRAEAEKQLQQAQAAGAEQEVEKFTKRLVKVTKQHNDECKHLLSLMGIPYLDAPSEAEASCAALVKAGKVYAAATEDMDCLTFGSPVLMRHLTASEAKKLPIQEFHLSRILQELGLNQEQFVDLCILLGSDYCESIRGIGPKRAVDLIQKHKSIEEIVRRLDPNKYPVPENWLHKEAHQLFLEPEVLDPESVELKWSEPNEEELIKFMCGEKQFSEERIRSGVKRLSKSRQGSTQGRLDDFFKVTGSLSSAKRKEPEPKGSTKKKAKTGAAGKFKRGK
Outline: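 FEN1, dispensed as a 10 nM reagent, was preincubated with pin-transferred compounds for 15 min at room temperature before substrate was added (50 nM final). Plates were read at 0 and 15 min, and a four-parameter Hill equation was fitted to the concentration-response data.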

[8] = target: Chromobox protein homolog 1 (Homo sapiens) (UniProt P83916); assay: qHTS Validation Assay for Inhibitors of HP1-beta Chromodomain Interactions with Methylated Histone Tails (AID 488953); note: potency is the fitted concentration of half-maximal effect; nearly all actives have a fitted effect of over 50% in size
Sequence of Chromobox protein homolog 1 (Homo sapiens) (P83916 whole entry, looked up): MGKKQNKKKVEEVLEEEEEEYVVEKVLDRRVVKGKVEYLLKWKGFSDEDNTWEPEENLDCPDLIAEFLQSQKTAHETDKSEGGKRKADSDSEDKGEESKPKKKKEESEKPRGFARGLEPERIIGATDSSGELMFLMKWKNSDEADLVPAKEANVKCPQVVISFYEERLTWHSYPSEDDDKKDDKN
Outline: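 HP1-beta (50 nM) was preincubated 30 min at room temperature with biotinylated H3(1-18)K9me3 peptide (50 nM) in PBS pH 7.4, 0.01% Tween-20, then with compounds 30 min. AlphaScreen signal was read after streptavidin donor/nickel chelate acceptor beads (10 ug/mL final).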

[9] = target: Methanococcus maripaludis chaperonin (MmCpn) (UniProt Q6LX38); assay: High-Throughput Screening for Modulators of Cytosolic Chaperonin Activity: MmCpn Primary Screen (AID 488978)
Sequence of Methanococcus maripaludis chaperonin (MmCpn) (Q6LX38 1-543): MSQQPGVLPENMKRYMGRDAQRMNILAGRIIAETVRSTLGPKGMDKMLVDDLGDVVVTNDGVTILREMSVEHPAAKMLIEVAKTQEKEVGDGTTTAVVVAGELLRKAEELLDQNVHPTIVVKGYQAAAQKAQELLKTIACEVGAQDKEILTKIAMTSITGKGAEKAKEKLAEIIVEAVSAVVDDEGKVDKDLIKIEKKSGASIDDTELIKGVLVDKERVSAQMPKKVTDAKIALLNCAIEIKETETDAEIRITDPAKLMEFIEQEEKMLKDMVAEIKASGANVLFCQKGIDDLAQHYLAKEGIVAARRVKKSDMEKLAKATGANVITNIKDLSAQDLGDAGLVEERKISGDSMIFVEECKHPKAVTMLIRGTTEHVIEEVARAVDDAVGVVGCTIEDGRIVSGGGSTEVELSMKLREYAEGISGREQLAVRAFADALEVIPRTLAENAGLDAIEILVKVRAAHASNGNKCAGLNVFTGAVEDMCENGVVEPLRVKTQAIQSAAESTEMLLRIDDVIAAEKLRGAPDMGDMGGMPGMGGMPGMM
Outline: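 HTRF readout (320 nm excitation, 590/665 nm emission) of ADP generated by 50 nM MmCpn hydrolysing 30 uM ATP during 10 min at 37C; compound preincubated 5 min RT.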

[10] = target: D(1A) dopamine receptor (Homo sapiens) (UniProt P21728); assay: HTS Assay for Allosteric Agonists of the Human D1 Dopamine Receptor: Primary Screen for Agonists (AID 488981)
Sequence of D(1A) dopamine receptor (Homo sapiens) (P21728 whole entry, looked up): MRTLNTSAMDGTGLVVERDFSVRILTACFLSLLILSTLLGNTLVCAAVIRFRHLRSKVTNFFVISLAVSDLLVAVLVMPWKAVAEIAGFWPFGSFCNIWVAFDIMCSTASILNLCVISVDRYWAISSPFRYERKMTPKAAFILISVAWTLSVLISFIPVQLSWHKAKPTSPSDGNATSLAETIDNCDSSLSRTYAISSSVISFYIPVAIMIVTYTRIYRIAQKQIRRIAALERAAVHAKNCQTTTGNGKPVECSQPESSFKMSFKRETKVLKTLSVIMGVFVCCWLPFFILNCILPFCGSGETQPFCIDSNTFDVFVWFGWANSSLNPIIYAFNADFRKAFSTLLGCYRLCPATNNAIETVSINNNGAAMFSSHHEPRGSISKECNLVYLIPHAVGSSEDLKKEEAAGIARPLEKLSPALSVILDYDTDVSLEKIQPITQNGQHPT
Outline: (§1)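 Tetracycline-induced HEK293 T-REx cells force-coupled to calcium signalling were incubated overnight at 30 C and dye-loaded at room temperature. Calcium flux over 180 s after compound addition flagged agonists; a further 180 s read after EC20 dopamine flagged potentiators.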

[11] = target: D(1A) dopamine receptor (Homo sapiens) (UniProt P21728); assay: HTS Assay for Allosteric Agonists of the Human D1 Dopamine Receptor: Primary Screen for Potentiators (AID 488982)
Outline: as §1

[12] = Validation screen for small molecules that induce genotoxicity in human embryonic kidney (HEK293T) cells expressing luciferase-tagged ELG1 (AID 493106)
Outline: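 HEK293T cells expressing luciferase-tagged ELG1 were exposed to compound or DMSO vehicle for 16 hr at 37 °C, 5% CO2. Genotoxic stress raises ELG1 levels, so increased luciferase signal after ONE-Glo addition and 30 min at room temperature marks hits.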

[13] = target: Peptidyl-prolyl cis-trans isomerase NIMA-interacting 1 (Homo sapiens) (UniProt Q13526); assay: qHTS Validation Assay to Find Inhibitors of Pin1 (AID 504536; active = well fitted inhibition curve with a large enough effect in the polarisation, with a control signal flat, not every such curve was filed as active; the % refers to the polarisation)
Sequence of Peptidyl-prolyl cis-trans isomerase NIMA-interacting 1 (Homo sapiens) (Q13526 whole entry, looked up): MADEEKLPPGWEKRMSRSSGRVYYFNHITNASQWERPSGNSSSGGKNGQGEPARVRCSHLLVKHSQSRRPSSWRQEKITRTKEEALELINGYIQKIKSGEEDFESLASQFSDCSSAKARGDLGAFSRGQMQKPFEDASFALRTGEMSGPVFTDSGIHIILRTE
Outline: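 Fluorescence polarization competition: compounds (titration) displace HiFluor-488-labeled Pin1-1b peptide from Pin1 (0.3 uM final) in pH 7.5 HEPES buffer with DTT, 10 min at room temperature; %Activity normalized to no-enzyme wells, curves fitted.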

[14] = target: Phosphoglycerate kinase, glycosomal (Trypanosoma brucei brucei) (UniProt P07378); assay: qHTS Validation Assay to Find Inhibitors of Phosphoglycerate Kinase (AID 504547)
Sequence of Phosphoglycerate kinase, glycosomal (Trypanosoma brucei brucei) (P07378 whole entry, looked up): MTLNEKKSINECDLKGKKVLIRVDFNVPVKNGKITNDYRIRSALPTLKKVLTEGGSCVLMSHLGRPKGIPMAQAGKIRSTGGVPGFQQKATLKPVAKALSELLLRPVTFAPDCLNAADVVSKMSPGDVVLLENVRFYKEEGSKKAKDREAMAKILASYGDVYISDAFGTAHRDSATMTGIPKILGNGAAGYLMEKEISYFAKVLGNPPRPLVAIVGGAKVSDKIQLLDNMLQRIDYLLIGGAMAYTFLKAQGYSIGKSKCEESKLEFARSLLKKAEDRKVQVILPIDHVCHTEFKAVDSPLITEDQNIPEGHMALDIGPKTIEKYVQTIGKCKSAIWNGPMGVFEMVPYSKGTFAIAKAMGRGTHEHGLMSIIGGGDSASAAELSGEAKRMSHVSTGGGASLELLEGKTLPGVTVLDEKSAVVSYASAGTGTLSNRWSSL
Outline: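 Substrate/PGK mix plus compound; reaction started with GAPDH (100nM final) to form 1,3-BPG; 60 min RT; Kinase-Glo Plus 10 min; luminescence. TEA 100mM pH 7.6, MgCl2 5mM, Tween-20 0.01%.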

[15] = target: phosphoglycerate mutase (Leishmania major) (UniProt Q4Q090); assay: qHTS Validation Assay to Find Inhibitors of Phosphoglycerate Mutase (AID 504548)
Sequence of phosphoglycerate mutase (Leishmania major) (Q4Q090 1-553): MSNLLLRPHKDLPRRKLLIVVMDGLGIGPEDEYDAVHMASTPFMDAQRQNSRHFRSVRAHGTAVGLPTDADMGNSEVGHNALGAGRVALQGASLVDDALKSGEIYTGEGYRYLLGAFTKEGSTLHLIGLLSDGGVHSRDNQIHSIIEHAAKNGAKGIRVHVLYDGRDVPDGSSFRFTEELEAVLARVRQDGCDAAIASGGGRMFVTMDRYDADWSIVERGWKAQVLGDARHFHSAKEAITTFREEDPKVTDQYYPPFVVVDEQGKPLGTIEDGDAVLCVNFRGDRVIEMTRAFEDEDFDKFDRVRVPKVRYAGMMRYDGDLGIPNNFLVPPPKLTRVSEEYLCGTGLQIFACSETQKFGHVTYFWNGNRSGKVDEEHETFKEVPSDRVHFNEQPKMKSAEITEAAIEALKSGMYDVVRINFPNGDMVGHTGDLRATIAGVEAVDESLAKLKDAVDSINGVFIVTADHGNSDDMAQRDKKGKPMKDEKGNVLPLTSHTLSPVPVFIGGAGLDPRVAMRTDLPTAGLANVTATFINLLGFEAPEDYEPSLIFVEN
Outline: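 Luminescent end-point read-out via Kinase-GloPlus after a 10-minute development. Reaction: 1.25nM Leishmania major PGAM with substrate and compound, 45 minutes at room temperature in TEA buffer (pH 7.6) with MgCl2 and Tween-20.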

[16] = qHTS for Inhibitors of ATXN expression: Validation (AID 588378); note: nearly all actives have a fitted effect of over 75% in size
Outline: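 After a 2 h attachment and 24 h compound incubation, HEK293-ATXN2-FFLuc wells are read for fluorescence at 405 nm excitation/525 nm emission as a viability measure, then for Bright-Glo luminescence reflecting ATXN2 expression.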

[17] = target: Glutaminase kidney isoform, mitochondrial (Homo sapiens) (UniProt O94925); assay: qHTS for Inhibitors of Glutaminase (GLS): LOPAC Validation (AID 624146);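 note: glutamate product detected by oxidase and peroxidase coupled Amplex red fluorescence gain; nearly all actives have a fitted effect of over 60% in size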
Outline: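 Compounds were pin-transferred onto hKGA, after which L-glutamine (1 mM solution) and a detection mix of glutamate oxidase, HRP and Amplex Red were added. Initial and 30 min RT fluorescence reads were collected.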

[18] = qHTS of Trypanosoma Brucei Inhibitors: LOPAC Validation (AID 624147)
Outline: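 Luminescent Kinase-Glo Plus end-point after 45 min room-temperature reaction of T. brucei pyruvate kinase started with 130 uM ADP (final). Buffer TEA 50 mM pH 7.2 with KCl, MgCl2, BSA, Tween-20; titration-based qHTS with fitted concentration-effect curves.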

[19] = target: Glucagon-like peptide 1 receptor (Homo sapiens) (UniProt P43220); assay: qHTS of GLP-1 Receptor Agonists: LOPAC Validation (AID 624148);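 note: higher luminescence signal means agonism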
Sequence of Glucagon-like peptide 1 receptor (Homo sapiens) (P43220 whole entry, looked up): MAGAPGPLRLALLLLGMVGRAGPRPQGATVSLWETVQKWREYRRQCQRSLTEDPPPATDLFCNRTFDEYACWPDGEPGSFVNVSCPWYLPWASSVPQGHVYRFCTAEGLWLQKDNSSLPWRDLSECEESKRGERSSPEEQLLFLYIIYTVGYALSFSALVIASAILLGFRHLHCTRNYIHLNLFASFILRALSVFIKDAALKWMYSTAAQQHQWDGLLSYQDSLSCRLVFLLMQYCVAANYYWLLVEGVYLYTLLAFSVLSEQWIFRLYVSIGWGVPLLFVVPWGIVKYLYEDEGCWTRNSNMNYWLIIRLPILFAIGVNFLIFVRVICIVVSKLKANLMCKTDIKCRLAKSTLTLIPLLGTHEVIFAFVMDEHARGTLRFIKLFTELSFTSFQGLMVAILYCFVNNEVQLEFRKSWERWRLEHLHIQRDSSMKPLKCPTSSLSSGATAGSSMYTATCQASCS
Outline: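 HEK293 cells stably co-expressing a cAMP-responsive luciferase reporter and a hypersensitive GLP-1R were plated 12 h at 37 °C and exposed to compounds for 4-6 hr at 37 °C, 5% CO2. Luminescence was read 12 min after adding detection reagent.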

[20] = qHTS of Nrf2 Activators: LOPAC Validation (AID 624149)
Outline: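 AREc32 cells carrying an ARE-driven firefly luciferase were grown overnight in OPTI-MEM with 5% FBS, then exposed to compounds for 24 hr at 37 deg C. Luciferase signal was read after 30 min with Steady-Glo at RT.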

[21] = HTS Assay for Allosteric Antagonists of the Human D2 Dopamine Receptor: Hit Validation in HTRF (AID 624455);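 note: stable D1 dopamine receptor cell line scored for blocking the D1 response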
Outline: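 Hits were examined in an HTRF assay using cells stably expressing the D1 dopamine receptor, scoring inhibition of the D1-mediated response. The preceding primary screen tracked calcium flux after an EC80 dopamine addition in force-coupled, inducible Hek293 Trex D2 cells.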

[22] = target: Arylsulfatase A (Homo sapiens) (UniProt P15289); assay: qHTS screen for enhancers of Arylsulfatase A (ASA1): LOPAC Validation Assay (AID 720538); note: potency is the fitted concentration of half-maximal effect
Outline: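 Cell-based enhancement test: residual ASA activity in SV40-transformed I179S patient fibroblasts is measured by pNCS turnover (0.5mM final, 14h, room temperature) following 48h compound incubation; higher fluorescence indicates activation.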

[23] = qHTS for compounds that reverse cellular toxicity of Amyloid beta (A-beta) peptide in yeast: LOPAC Validation Assay (AID 720559)
Outline: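 Here, A-beta-toxic yeast grow with test compounds at 30 C for 48 hr before optical density at 600 nm is recorded; data are normalized against DMSO and the FeCl3-clioquinol control.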

[24] = qHTS for Activators of Parkin Expression: LOPAC Validation Assay (NLuc Reporter) (AID 720572)
Outline: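 Neuronal line stably carrying a FLuc/NLuc coincidence reporter under the Parkin promoter, seeded 24 h, then dosed in 7-point series for 24 h at 37 C. NLuc luminescence read after FLuc; normalized to DMSO and positive control (100%).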

Measured: Potency

CCc1ccc(/C=C2/SC(=S)NC2=O)cc1
active: [8] 12.6 µM | [22] 15.1 µM
inactive: all other assays above
